Assay [1] can be described thus: Nuclear factor erythroid 2-related factor 2/antioxidant responsive element (Nrf2/ARE) small molecule agonists: qHTS cell viability counter screen in human keratinocytes (AID 1919968; active = well fitted curve in the direction sought with a large enough effect in the repeat runs; an effect the other way counts as inactive or inconclusive; also: nearly all actives have a fitted effect of over 55% in size; also: potency is read from the fitted curve at half-maximal effect). A digest of the protocol:
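After a 5 h attachment period, ARE-reporter keratinocytes were dosed with compounds in DMSO and then cultured 23 h at 37 C. Cell viability came from CellTiter-Fluor signal read after a further 1 h.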

For assay [2], the target named is Gonadotropin-releasing hormone receptor (Homo sapiens) (UniProt P30968). Description: Human gonadotropin-releasing hormone receptor (GnRHR) small molecule agonists, calcium flux assay in GnRHR-HEK293 cells (AID 1920063). Also: nearly all actives have a fitted effect of over 35% in size. A digest of the protocol: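 We seeded human GnRHR-expressing HEK293 cells for 18 hours, loaded them with calcium dye for an hour at 37 C, added test compounds, and recorded fluorescence intensity kinetically for three minutes.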
In general terms: Calcium flux is commonly read through the fluorescence of an indicator in the cells.

The target of assay [3] is KiSS-1 receptor (Homo sapiens) (UniProt Q969F8). Nature of the assay: Human kisspeptin (KISS1R) small molecule agonists, calcium flux assay in KISS1R-HEK293 cells (AID 1920064; active = well fitted curve in the direction sought with a large enough effect in the repeat runs; an effect the other way counts as inactive or inconclusive). Put shortly:
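Kinetic calcium assay, 1 s sampling over 3 min at Ex/Em 480/540, in HEK293 cells engineered with human KISS1R; compounds delivered in DMSO after 1 h dye loading.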

Assay [4] in a line: G protein-coupled receptor (GPCR) small molecule agonists, calcium flux assay: HEK293 wild type cell line counter screen (AID 1920065). Put shortly:
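Calcium-sensitive dye, loaded 1 h at 37 C into cells cultured 18 h, reports compound-evoked calcium release as fluorescence (Ex/Em 480/540), measured over 3 min. Agonist mode; 15-point titrations, triplicate.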

Assay [5] is described as follows: p53 small molecule agonists, cell-based qHTS assay with human liver microsomes (AID 1963577). A digest of the protocol:
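Compounds act here after metabolic activation: human liver microsomes and NADPH, both at 0.5 mg/mL final, were co-added to p53RE-bla cells. Incubation ran 16 h at 37 C, followed by LiveBLAzer detection.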
On the technique in general: In qHTS, concentration-response curves come from the screen itself.

Assay [6] is described as follows: p53 small molecule agonists, cell-based qHTS assay with rat liver microsomes (AID 1963578). Put shortly:
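Read-out is beta-lactamase reporter fluorescence (LiveBLAzer, 2 h, room temperature, dark) in p53RE-bla cells treated 16 h at 37 C with compound, rat liver microsomes and NADPH, both 0.5 mg/mL final.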

Assay [7] in a line: p53 small molecule agonists, cell-based qHTS assay with human liver microsomes: qHTS cell viability counter screen (AID 1963579). Also: nearly all actives have a fitted effect of over 45% in size. Put shortly:
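Cells carrying the p53 response-element beta-lactamase reporter are treated for 16 h at 37 C with test compounds in the presence of human liver microsomes and NADPH (both 0.5 mg/mL final); ATP-based CellTiter-Glo luminescence then reports viability.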

The nature of assay [8]: p53 small molecule agonists, cell-based qHTS assay with rat liver microsomes: qHTS cell viability counter screen (AID 1963580). Also: nearly all actives have a fitted effect of over 45% in size. Put shortly: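 p53RE-bla HCT-116 cells (4,000/well) rested 5 h at 37 C, then given Tox21 compounds in DMSO with rat liver microsomes (0.5 mg/mL final) plus NADPH (0.5 mg/mL final) for 16 h at 37 C. Viability read by CellTiter-Glo luminescence after 30 min at room temperature.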

Assay [9] in a line: p53 small molecule agonists, cell-based qHTS assay: qHTS cell viability counter screen (AID 1963581). Also: nearly all actives have a fitted effect of over 45% in size. A digest of the protocol: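 Following 5 h attachment, HCT-116 p53RE-bla cells took up compound for 16 h at 37 C; the reporter was read with B/G FRET substrate (2 h RT), and viability then via CellTiter-Glo ATP luminescence.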
Assay [10] in a line: p53 small molecule agonists, cell-based qHTS assay (AID 1963582; active = well fitted activation curve with a large enough effect in the signal ratio in the repeat runs, not every such curve was filed as active; the % refers to the signal ratio). Put shortly:
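In this cell-based concentration-response screen, a p53 response element drives beta-lactamase; cells received DMSO-borne compounds after 5 h culture and were incubated a further 16 h before FRET substrate development.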

The target of assay [11] is 5-hydroxytryptamine receptor 2A (Homo sapiens) (UniProt P28223). Description: 5-hydroxytryptamine receptor 2A (HTR2A) small molecule antagonists, cell-based qHTS assay (AID 1963586). Also: nearly all actives have a fitted effect of over 45% in size. Also: potency is read from the fitted curve at half-maximal effect. Put shortly:
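Antagonist-mode intracellular calcium assay: DOI (4 nM) added after 5 min compound pre-incubation at room temperature to dye-loaded HTR2A-CHO cells. Fluorescence followed for 3 min, sampled every second.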

Assay [12] has as its target Muscarinic acetylcholine receptor M1 (Homo sapiens) (UniProt P11229). Nature of the assay: Cholinergic receptor muscarinic 1 (CHRM1) small molecule antagonists, cell-based qHTS assay (AID 1963588). Also: nearly all actives have a fitted effect of over 40% in size. Put shortly:
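CHRM1-CHO calcium-flux assay, antagonist mode. Cells were seeded 18 h, dye-loaded 1 h at 37 C and given compound for 5 min at RT, then acetylcholine was added at 50nM. FDSS fluorescence was read 3 min; 15 concentrations, three runs.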

The target is the same in assay [13]. Nature of the assay: Cholinergic receptor muscarinic 1 (CHRM1) small molecule agonists, cell-based qHTS assay (AID 1963589). Also: nearly all actives have a fitted effect of over 35% in size. A digest of the protocol: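 Measures agonist-induced intracellular calcium rise. Stable human CHRM1 CHO line, 1 h dye load at 37 C, compounds from DMSO, kinetic fluorescence read.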
Assay [14] in a line: cAMP Responsive Elements (CRE) small molecule agonists, cell-based qHTS assay (AID 1963590). A digest of the protocol: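 A CRE-responsive beta-lactamase reporter in HEK 293T cells was used. Treatment ran 3 h at 37 C; detection used LiveBLAzer B/G FRET substrate for 2 h at room temperature.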
Assay [15] addresses Beta-2 adrenergic receptor (Homo sapiens) (UniProt P07550). Nature of the assay: Adrenergic beta2 receptor (ADRB2) small molecule antagonists, cell-based qHTS assay (AID 1963592). Also: series mostly up to about 92 µM; nearly all actives have a fitted effect of over 50% in size. Put shortly:
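Cells (CHO, stable ADRB2 overexpression) incubated 18-20hr at 37C; compounds added from DMSO; agonist mix (1nM isoproterenol, 100uM IBMX, 25uM Ro-20-1724) added; 0.5hr RT; d2-cAMP and anti-cAMP-cryptate added; 1hr RT; 665/615 nm read.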

Assay [16] addresses D(2) dopamine receptor (Homo sapiens) (UniProt P14416). Nature of the assay: Dopamine D2 receptor (DRD2) small molecule agonists, cell-based qHTS assay (AID 1963594). Also: nearly all actives have a fitted effect of over 35% in size. A digest of the protocol:
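HEK293 cells stably expressing DRD2 were cultured 24 h at 37 C, then given Ro20-1724 (0.1 mM final) and compounds for 10 min at room temperature. NKH477 (200nM) was then added for 30 min. cAMP was read by HTRF.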

The target is the same in assay [17]. Nature of the assay: Dopamine D2 receptor (DRD2) small molecule antagonists, cell-based qHTS assay (AID 1963595; active = well fitted inhibition curve with a large enough effect in the signal ratio in the repeat runs, with a control signal flat; the % refers to the signal ratio). Put shortly: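 In this cell-based antagonist screen, compounds act for 10 min at room temperature before a 30 min challenge with 12 nM quinpirole and 200 nM NKH477. cAMP is quantified by HTRF competition in DRD2-HEK293 cells containing 0.1 mM Ro20-1724.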

Assay [18] deals with 5-hydroxytryptamine receptor 2A (Homo sapiens) (UniProt P28223). Description: 5-hydroxytryptamine receptor 2A (HTR2A) small molecule agonists, cell-based qHTS assay (AID 1963587). Also: nearly all actives have a fitted effect of over 30% in size. A digest of the protocol: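 HTR2A-CHO cells, plated 18 h at 37 C/5% CO2, dye-loaded 1 h at 37 C; compounds in DMSO added by pin tool (agonist mode). Intracellular calcium flux read as kinetic fluorescence on FDSS over 2 min at 1 s intervals.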

The nature of assay [19]: cAMP Responsive Elements (CRE) small molecule antagonists, cell-based qHTS assay (AID 1963591; active = well fitted inhibition curve with a large enough effect in the signal ratio in the repeat runs, not every such curve was filed as active; the % refers to the signal ratio). Put shortly:
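HEK293T cells carrying a CRE-driven beta-lactamase reporter receive compound and NKH477 (0.25 uM final) for 3 h. Fluorescence from LiveBLAzer B/G FRET substrate is read after 2 h at room temperature.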

Assay [20] addresses Beta-2 adrenergic receptor (Homo sapiens) (UniProt P07550). Description: Adrenergic beta2 receptor (ADRB2) small molecule agonists, cell-based qHTS assay (AID 1963593).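 Also: CHO cells stably overexpressing human ADRB2.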 A digest of the protocol:
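CHO cells stably over-expressing ADRB2 were plated overnight at 37C, then dosed with compounds plus a stimulation mix containing 100uM IBMX and 25uM Ro-20-1724 for 0.5hr at room temperature. cAMP was measured by HTRF competition, 1hr.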

This is an account of results in PubChem BioAssay (Tox21).

Several values for one entry are separate records, joined by “and”; a condition that tells them apart may be missing. Equal entries are not always repeated. Values without a mark were called inactive. Results filed as inconclusive are left out. Activity calls are given as the source filed them. Unless noted, calls follow the shape of the full dose curve.

Sequence of 5-hydroxytryptamine receptor 2A (Homo sapiens) (P28223 whole entry, looked up): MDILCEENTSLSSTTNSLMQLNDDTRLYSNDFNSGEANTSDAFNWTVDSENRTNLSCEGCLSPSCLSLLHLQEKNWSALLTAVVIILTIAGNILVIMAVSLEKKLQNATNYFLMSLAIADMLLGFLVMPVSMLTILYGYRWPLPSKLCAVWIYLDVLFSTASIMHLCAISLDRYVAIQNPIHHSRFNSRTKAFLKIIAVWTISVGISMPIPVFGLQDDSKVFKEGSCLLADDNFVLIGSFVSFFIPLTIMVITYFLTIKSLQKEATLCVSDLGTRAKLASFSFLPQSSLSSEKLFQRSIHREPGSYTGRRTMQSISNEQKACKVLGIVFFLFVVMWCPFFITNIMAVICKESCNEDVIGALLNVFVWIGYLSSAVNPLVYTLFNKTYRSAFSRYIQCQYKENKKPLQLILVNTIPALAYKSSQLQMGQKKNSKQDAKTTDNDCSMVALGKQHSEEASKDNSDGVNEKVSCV
Sequence of Muscarinic acetylcholine receptor M1 (Homo sapiens) (P11229 whole entry, looked up): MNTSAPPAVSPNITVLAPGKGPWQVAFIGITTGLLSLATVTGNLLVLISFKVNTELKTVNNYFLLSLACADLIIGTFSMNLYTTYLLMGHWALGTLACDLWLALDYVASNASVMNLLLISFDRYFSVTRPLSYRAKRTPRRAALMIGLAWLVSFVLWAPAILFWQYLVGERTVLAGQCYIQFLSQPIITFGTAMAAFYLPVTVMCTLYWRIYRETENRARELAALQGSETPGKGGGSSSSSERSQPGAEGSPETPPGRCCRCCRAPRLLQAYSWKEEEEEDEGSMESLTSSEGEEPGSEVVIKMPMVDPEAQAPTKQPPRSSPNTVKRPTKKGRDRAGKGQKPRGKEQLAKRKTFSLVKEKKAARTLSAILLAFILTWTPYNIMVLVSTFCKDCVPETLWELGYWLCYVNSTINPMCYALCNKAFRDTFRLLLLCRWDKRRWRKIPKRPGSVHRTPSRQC
Sequence of KiSS-1 receptor (Homo sapiens) (Q969F8 whole entry, looked up): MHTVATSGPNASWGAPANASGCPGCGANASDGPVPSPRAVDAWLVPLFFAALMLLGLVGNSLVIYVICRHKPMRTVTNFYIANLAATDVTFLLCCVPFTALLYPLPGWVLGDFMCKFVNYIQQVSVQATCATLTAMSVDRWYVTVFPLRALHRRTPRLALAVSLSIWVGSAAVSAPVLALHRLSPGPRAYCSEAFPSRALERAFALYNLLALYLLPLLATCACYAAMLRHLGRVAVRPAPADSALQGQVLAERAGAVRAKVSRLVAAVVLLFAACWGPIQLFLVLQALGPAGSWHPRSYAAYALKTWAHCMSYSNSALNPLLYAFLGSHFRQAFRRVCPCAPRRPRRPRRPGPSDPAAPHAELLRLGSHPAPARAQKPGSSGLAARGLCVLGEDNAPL
Sequence of D(2) dopamine receptor (Homo sapiens) (P14416 whole entry, looked up): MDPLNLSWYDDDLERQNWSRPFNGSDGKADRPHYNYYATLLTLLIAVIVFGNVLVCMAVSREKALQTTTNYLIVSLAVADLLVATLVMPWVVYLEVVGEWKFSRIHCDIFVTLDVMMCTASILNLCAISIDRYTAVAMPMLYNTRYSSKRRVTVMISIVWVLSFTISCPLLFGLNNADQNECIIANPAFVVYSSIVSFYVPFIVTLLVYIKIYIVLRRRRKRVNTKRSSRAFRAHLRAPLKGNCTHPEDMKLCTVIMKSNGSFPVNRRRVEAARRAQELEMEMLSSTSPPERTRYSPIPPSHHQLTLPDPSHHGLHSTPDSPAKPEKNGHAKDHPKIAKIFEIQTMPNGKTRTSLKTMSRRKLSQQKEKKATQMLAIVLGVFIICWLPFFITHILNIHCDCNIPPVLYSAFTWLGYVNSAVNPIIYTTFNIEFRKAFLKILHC
Sequence of Gonadotropin-releasing hormone receptor (Homo sapiens) (P30968 whole entry, looked up): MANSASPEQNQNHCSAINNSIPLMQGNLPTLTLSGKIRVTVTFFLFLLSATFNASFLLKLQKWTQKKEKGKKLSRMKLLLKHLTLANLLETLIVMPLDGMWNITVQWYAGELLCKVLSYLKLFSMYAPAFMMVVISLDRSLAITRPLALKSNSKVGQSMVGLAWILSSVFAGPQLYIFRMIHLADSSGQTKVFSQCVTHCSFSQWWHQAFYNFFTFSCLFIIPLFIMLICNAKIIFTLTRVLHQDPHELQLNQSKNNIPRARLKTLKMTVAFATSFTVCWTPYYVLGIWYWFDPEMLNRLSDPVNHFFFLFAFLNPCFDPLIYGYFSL
Sequence of Beta-2 adrenergic receptor (Homo sapiens) (P07550 whole entry, looked up): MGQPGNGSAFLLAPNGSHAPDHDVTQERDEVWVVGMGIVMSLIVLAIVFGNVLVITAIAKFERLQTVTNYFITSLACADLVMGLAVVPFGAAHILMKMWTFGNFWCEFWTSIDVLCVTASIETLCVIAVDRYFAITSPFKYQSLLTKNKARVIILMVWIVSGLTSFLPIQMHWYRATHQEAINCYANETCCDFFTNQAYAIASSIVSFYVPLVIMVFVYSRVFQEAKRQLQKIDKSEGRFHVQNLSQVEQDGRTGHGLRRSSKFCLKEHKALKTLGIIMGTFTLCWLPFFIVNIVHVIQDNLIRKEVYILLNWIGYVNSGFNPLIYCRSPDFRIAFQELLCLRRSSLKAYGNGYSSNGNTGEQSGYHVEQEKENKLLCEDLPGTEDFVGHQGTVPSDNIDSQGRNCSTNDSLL

For the compound `C=CC(=O)OC`, the Potency entry in assay [1], in assay [2], in assay [3], in [4], in assay [5] and in [6] was “inactive” each time. Moreover, the Potency result in assay [7], in assay [8], in assay [9], in assay [10], in assay [11] and in [12] was “inactive” each time. For the same compound, the Potency result in assay [13], in [14], in assay [15], in assay [16] and in assay [17] was “inactive” in each case.
As to `CCc1cccc(C)c1N(C(=O)CCl)[C@@H](C)COC`, the Potency result in assay [1], in [2], in assay [3], in assay [4], in [5] and in [6] was “inactive” in each case. In addition, the Potency entry in assay [7], in [8], in assay [9], in assay [10], in [11] and in assay [18] was “inactive” in each case. The Potency result in assay [12], in assay [13], in assay [14], in assay [15], in assay [16] and in assay [17] was “inactive” each time.
In the case of `CC1Sc2c(C(=O)O)c(=O)c3cc(F)c(N4CCNCC4)cc3n21` (stereo not given), the Potency result in [1], in assay [2], in assay [3], in [4], in [5] and in assay [6] was “inactive” in each case. Moreover, the Potency result in [7], in assay [8], in assay [9], in [10], in [11] and in assay [18] was “inactive” each time. For the same compound, the Potency entry in assay [12], in assay [13], in assay [16] and in assay [17] was “inactive” in each case.
On to `O=[N+]([O-])c1ccc(Cl)c(Cl)c1Cl`, for which the Potency result in [1], in [2], in [3], in assay [4], in assay [5] and in [6] was “inactive” each time. Further, the Potency entry in assay [7], in [8], in [9], in assay [10], in assay [11] and in assay [18] was “inactive” throughout. The Potency entry in [12], in [13], in assay [14], in [19], in assay [15] and in assay [16] was “inactive” throughout. For the same compound, the Potency result in [17] is “inactive”.
Consider `CC1CCCCC1NC(=O)Nc1ccccc1` (stereo not given), for which the Potency entry in assay [1], in assay [2], in assay [3], in assay [4], in assay [5] and in assay [6] was “inactive” in each case. Moreover, the Potency entry in [7], in assay [11], in assay [18], in assay [12], in [14] and in assay [19] was “inactive” each time. In addition, the Potency entry in assay [15], in assay [20], in assay [16] and in assay [17] was “inactive” each time.
With `CCC(C)c1cc(C(C)(C)C)cc(-n2nc3ccccc3n2)c1O` (stereo not given), the Potency entry in [1], in assay [2], in [3], in assay [4], in [5] and in [6] was “inactive” throughout. For the same compound, the Potency result in assay [7], in assay [10], in assay [11], in [18], in assay [12] and in assay [13] was “inactive” each time. Further, the Potency entry in [14], in assay [19], in assay [15], in assay [16] and in assay [17] was “inactive” in each case.
Turning to `NNC(=O)c1cccnc1`, the Potency entry in assay [1], in assay [2], in assay [3], in assay [4], in assay [5] and in assay [6] was “inactive” each time. For the same compound, the Potency entry in [8], in assay [9], in assay [10], in assay [18], in [12] and in assay [13] was “inactive” in each case. In addition, the Potency result in assay [14], in [19], in assay [15], in [16] and in assay [17] was “inactive” in each case.
`O=[N+]([O-])c1ccc(Nc2ccccc2)cc1`: the Potency was 61.6 µM (active) in assay [1]; 16.9 µM (active) and 16.8 µM (active) in [11]. The Potency result in assay [2], in assay [3], in assay [4], in assay [5], in [6] and in [7] was “inactive” throughout. Moreover, the Potency result in assay [8], in assay [18], in assay [12], in [13], in [15] and in assay [16] was “inactive” each time. For the same compound, the Potency result in [17] was “inactive”.
